These results are taken from PubChem BioAssay (NCI).

About 79,000 compounds went through this panel and 15% of them were active in at least one assay; those are over-represented in the sample as a whole. A number with no mark means an inactive call. Activity calls are given as the source filed them. No stated cut-off is given here; in the data, active means growth inhibition above about 70%; inactive means the rest.

The nature of assay [1]: NCI Yeast Anticancer Drug Screen. Data for the rad50 strain (AID 155).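 Further: 0% = growth of vehicle-only cultures of the same strain.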 The note with it: S. cerevisiae rad50 strain growth inhibition, stronger effect = higher value. The essentials:
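Compounds were tested on a yeast strain with an engineered DNA damage repair alteration; the reported value is growth inhibition normalised to vehicle treatment.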

Assay [2] can be described thus: NCI Yeast Anticancer Drug Screen. Data for the mec2-1 strain (AID 157). The note with it: S. cerevisiae mec2-1 strain, stronger effect = higher value. An outline of the steps:
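Growth inhibition is read against vehicle-treated controls after compound exposure of the mec2-1 yeast strain, which is defective in DNA damage repair or cell cycle control.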

Assay [3] in a line: NCI Yeast Anticancer Drug Screen. Data for the sgs1 mgt1 strain (AID 161).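 Further: 0% = growth of cultures given vehicle only.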 The note with it: S. cerevisiae sgs1 mgt1 strain, stronger effect = higher value. The essentials: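 Percent growth inhibition was derived by comparing compound-exposed mutant yeast with vehicle-exposed cultures. The strain carries alterations in DNA damage repair.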
Assay [4] can be described thus: NCI Yeast Anticancer Drug Screen. Data for the cln2 rad14 strain (AID 165).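 Further: 0% = growth equal to vehicle treated cultures.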 The note with it: S. cerevisiae cln2 rad14 strain, stronger effect = higher value. The essentials:
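Growth inhibition, relative to vehicle-treated controls, is the read-out. The test organism is a yeast strain with defined genetic alterations, cln2 rad14.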

Assay [5] in a line: NCI Yeast Anticancer Drug Screen. Data for the bub3 strain (AID 167). The note with it: S. cerevisiae bub3 mutant strain, stronger effect = higher value. An outline of the steps: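 Growth of a checkpoint-deficient yeast mutant is measured after compound exposure. Values represent inhibition relative to vehicle.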
A short description of assay [6]: NCI Yeast Anticancer Drug Screen. Data for the mlh1 rad18 strain (AID 175). The note with it: S. cerevisiae mlh1 rad18 strain growth inhibition, stronger effect = higher value. The essentials: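 Cells of a genetically altered yeast strain, deficient in DNA damage repair, were treated with compound. Their growth was then compared with that of vehicle-treated cultures to give inhibition.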

[7] abbreviates: at 5.0 µM (retest, dose inferred, filed as 0.5).
[8] abbreviates: at 50.0 µM (retest, dose inferred, filed as 5.0).

`O=C1NC(=O)C(c2ccccc2)(c2ccccc2)C2CC3c4[nH]c5ccccc5c4CCN3CC12` (configuration not stated): the growth inhibition in assay [1] (setting [7]) is 5%; in assay [1] (setting [8]), 61%; in assay [1] (at 50.0 µM), 64.5%; in assay [2] (setting [7]), 6%; in assay [2] (setting [8]), 63%; in assay [2] (at 50.0 µM), 59.1%. Moreover, the growth inhibition in assay [3] (setting [7]) is 5%; in assay [3] (setting [8]) it was 65%; in assay [3] (at 50.0 µM) it was 56%; in assay [4] (setting [7]) it was 6%; in assay [4] (setting [8]), 66%; in assay [4] (at 50.0 µM), 46.6%. The growth inhibition was 6% in assay [5] (setting [7]); 51% in assay [5] (setting [8]); 37.5% in assay [5] (at 50.0 µM); 1% in assay [6] (setting [7]); 60% in assay [6] (setting [8]); 73.8% (active) in assay [6] (at 50.0 µM).

Turning to `CC(NNC(=S)N1CCCC1)c1ccccn1` (configuration not stated), the growth inhibition in assay [1] (setting [7]) was 63%; in assay [1] (setting [8]), 97% (active); in assay [1] (at 50.0 µM), 98.8% (active); in assay [2] (setting [7]), 52%; in assay [2] (setting [8]), 98% (active); in assay [2] (at 50.0 µM) it was 98.7% (active). For the same molecule, the growth inhibition in assay [3] (setting [7]) is 63%; in assay [3] (setting [8]), 98% (active); in assay [3] (at 50.0 µM) it was 98.9% (active); in assay [4] (setting [7]), 48%; in assay [4] (setting [8]), 98% (active); in assay [4] (at 50.0 µM) it was 99% (active). In addition, the growth inhibition in assay [5] (setting [7]) was 53%; in assay [5] (setting [8]), 98% (active); in assay [5] (at 50.0 µM), 99.2% (active); in assay [6] (setting [7]), 60%; in assay [6] (setting [8]) it was 98% (active); in assay [6] (at 50.0 µM), 98.8% (active).

Take `O=[N+]([O-])c1ccc(NNS(=O)(=O)c2ccccc2)c([N+](=O)[O-])c1`: the growth inhibition in assay [1] (setting [7]) was 3%; in assay [1] (setting [8]), -7%; in assay [1] (at 50.0 µM), 5.85%; in assay [2] (setting [7]), -13%; in assay [2] (setting [8]), -4%; in assay [2] (at 50.0 µM), 16.3%. In addition, the growth inhibition in assay [3] (setting [7]) is -3%; in assay [3] (setting [8]), 13%; in assay [3] (at 50.0 µM) it was 10.3%; in assay [4] (setting [7]), -33%; in assay [4] (setting [8]), -17%; in assay [4] (at 50.0 µM), -18.2%. Moreover, the growth inhibition is 4% in assay [5] (setting [7]); 13% in assay [5] (setting [8]); -2% in assay [5] (at 50.0 µM); 0% in assay [6] (setting [7]); 16% in assay [6] (setting [8]); 13.8% in assay [6] (at 50.0 µM).

Turning to `CCCCCCCCNC(=O)C(Cl)Cl`, the growth inhibition is 3% in assay [1] (setting [7]); 17% in assay [1] (setting [8]); -6.1% in assay [1] (at 50.0 µM); -27% in assay [2] (setting [7]); 11% in assay [2] (setting [8]); 2.6% in assay [2] (at 50.0 µM). In addition, the growth inhibition is 0% in assay [3] (setting [7]); 10% in assay [3] (setting [8]); 40% in assay [3] (at 50.0 µM); 12% in assay [4] (setting [7]); -11% in assay [4] (setting [8]); -10.6% in assay [4] (at 50.0 µM). Further, the growth inhibition in assay [5] (setting [7]) was 37%; in assay [5] (setting [8]) it was 84% (active); in assay [5] (at 50.0 µM), 70.4% (active); in assay [6] (setting [7]), 4%; in assay [6] (setting [8]), 17%; in assay [6] (at 50.0 µM), -3.2%.

Consider `NC(CSSCC(N)=NCCCCCSC12CC3CC(CC(C3)C1)C2)=NCCCCCSC12CC3CC(CC(C3)C1)C2`, for which the growth inhibition in assay [1] (setting [7]) is -2%; in assay [1] (setting [8]) it was 22%; in assay [1] (at 50.0 µM) it was 99.2% (active); in assay [2] (setting [7]) it was 1%; in assay [2] (setting [8]), 11%; in assay [2] (at 50.0 µM), 99.6% (active). Besides, the growth inhibition in assay [3] (setting [7]) is 1%; in assay [3] (setting [8]) it was 12%; in assay [3] (at 50.0 µM), 99.5% (active); in assay [4] (setting [7]), 3%; in assay [4] (setting [8]) it was 2%; in assay [4] (at 50.0 µM), 98.8% (active). Besides, the growth inhibition in assay [5] (setting [7]) is 5%; in assay [5] (setting [8]) it was 15%; in assay [5] (at 50.0 µM) it was 98.7% (active); in assay [6] (setting [7]) it was 0%; in assay [6] (setting [8]) it was 16%; in assay [6] (at 50.0 µM), 99.3% (active).

Consider `COC(=O)C(CBr)CBr`, for which the growth inhibition in assay [1] (setting [7]) is 25%; in assay [1] (setting [8]), 100% (active); in assay [1] (at 50.0 µM), -20.9%; in assay [2] (setting [7]), 34%; in assay [2] (setting [8]) it was 99% (active); in assay [2] (at 50.0 µM), 9.55%. Further, the growth inhibition in assay [3] (setting [7]) was 22%; in assay [3] (setting [8]) it was 98% (active); in assay [3] (at 50.0 µM), -5.25%; in assay [4] (setting [7]) it was 21%; in assay [4] (setting [8]) it was 99% (active); in assay [4] (at 50.0 µM), 10.7%. The growth inhibition is 47% in assay [5] (setting [7]); 100% (active) in assay [5] (setting [8]); 5.8% in assay [5] (at 50.0 µM); 39% in assay [6] (setting [7]); 99% (active) in assay [6] (setting [8]); -14.7% in assay [6] (at 50.0 µM).

Consider `Nc1nc(N)c(C(=O)SCc2ccccc2)nc1Cl`, for which the growth inhibition in assay [1] (setting [7]) was 6%; in assay [1] (setting [8]), 70% (active); in assay [1] (at 50.0 µM) it was 66%; in assay [2] (setting [7]), 2%; in assay [2] (setting [8]) it was 57%; in assay [2] (at 50.0 µM), 58.9%. In addition, the growth inhibition in assay [3] (setting [7]) was 3%; in assay [3] (setting [8]), 52%; in assay [3] (at 50.0 µM) it was 97.4% (active); in assay [4] (setting [7]), 2%; in assay [4] (setting [8]) it was 70% (active); in assay [4] (at 50.0 µM), 4.95%. Besides, the growth inhibition is -2% in assay [5] (setting [7]); 62% in assay [5] (setting [8]); 7.45% in assay [5] (at 50.0 µM); 5% in assay [6] (setting [7]); 94% (active) in assay [6] (setting [8]); 69.3% in assay [6] (at 50.0 µM).

On to `Cc1ccc(S(=O)(=O)Nn2c(S)c(C#N)c(-c3ccc([N+](=O)[O-])cc3)c(C#N)c2=O)cc1`, for which the growth inhibition in assay [1] (setting [7]) is 25%; in assay [1] (setting [8]) it was 59%; in assay [1] (at 50.0 µM), 49.6%; in assay [2] (setting [7]), 8%; in assay [2] (setting [8]), 35%; in assay [2] (at 50.0 µM), 46.6%. For the same molecule, the growth inhibition in assay [3] (setting [7]) was 24%; in assay [3] (setting [8]), 78% (active); in assay [3] (at 50.0 µM) it was 72.3% (active); in assay [4] (setting [7]) it was 43%; in assay [4] (setting [8]) it was 43%; in assay [4] (at 50.0 µM), 29.8%. The growth inhibition in assay [5] (setting [7]) is 45%; in assay [5] (setting [8]), 65%; in assay [5] (at 50.0 µM), 54.6%; in assay [6] (setting [7]) it was 19%; in assay [6] (setting [8]) it was 46%; in assay [6] (at 50.0 µM) it was 59%.

As to `O=C1c2ccccc2C2N1CCCN2C(=O)c1sc2ccccc2c1Cl` (configuration not stated), the growth inhibition in assay [1] (setting [7]) is 49%; in assay [1] (setting [8]), 98% (active); in assay [1] (at 50.0 µM), 90% (active); in assay [2] (setting [7]), 30%; in assay [2] (setting [8]) it was 99% (active); in assay [2] (at 50.0 µM), 92% (active). Also, the growth inhibition in assay [3] (setting [7]) was 29%; in assay [3] (setting [8]) it was 99% (active); in assay [3] (at 50.0 µM), 92.8% (active); in assay [4] (setting [7]), 28%; in assay [4] (setting [8]), 96% (active); in assay [4] (at 50.0 µM) it was 90.3% (active). In addition, the growth inhibition in assay [5] (setting [7]) was 35%; in assay [5] (setting [8]) it was 98% (active); in assay [5] (at 50.0 µM), 92% (active); in assay [6] (setting [7]), 44%; in assay [6] (setting [8]), 98% (active); in assay [6] (at 50.0 µM), 90.5% (active).
